For 25 compounds, inhibition results are on record in PubChem BioAssay.

As usually defined, the inhibition is the drop in the measured response relative to a control, in per cent.

The test in a line: NFkB reporter suppression in cystic fibrosis bronchial cells – cell-based, uHTS hits, panel, cytotoxicity readout, dose response (AID 624344). The following applies: CF bronchial epithelial cells, PAF-induced NFkB reporter inhibition, with PAF, run 2; at 79 µM (top of the series) unless noted.
In the case of `O=C(CCl)N(Cc1cc(=O)[nH]c2ccccc12)c1ccccc1`, the inhibition amounted to 83.6%.
For `Cc1c(Cl)cccc1NC(=O)CSc1nc2ncc(Cl)cc2[nH]1`, the inhibition stood at 98.7%.
As to `CC1(Cc2cccc(F)c2)C(=O)Nc2ccc(-c3cccnc3)cc21` (stereo not given), the inhibition turned out to be 98.2%.
Consider `O=C(c1cncc(Br)c1)N1CCc2ccccc2C1`, for which the inhibition was determined as 80.2%.
On to `COc1ccc(COC(=O)C2=C(C)NC(=O)NC2c2ccc(F)cc2)cc1` (stereo not given), for which the inhibition was found to be 105%.
On to `O=C(Nc1ccc2c(c1)OCCO2)c1cc(-c2ccccn2)nc2ccc(Br)cc12`, for which the inhibition stood at 68.9%.
Next, `O=C(Nc1ccccc1)Nc1ncc([N+](=O)[O-])s1`: 96.7%; `COc1cccc(Nc2ncnc3ccc(Br)cc23)c1`: 105%.
Turning to `CC(C)[C@H](CO)Nc1nc(NCc2ccc(S(N)(=O)=O)cc2)c2ncn(C(C)C)c2n1`, the inhibition amounted to 110%.
Take `O=C(CC12CC3CC(CC(C3)C1)C2)Nc1nncs1`: the inhibition amounted to 100%.
Consider `c1ccc2c(-c3cncc4ccccc34)cncc2c1`, for which the inhibition was 99.8%.
As for `Cc1ccc(S(=O)(=O)/N=C(\CCl)N2CCOCC2)cc1`, the inhibition was found to be 102%.
As to `CCc1ccc(Nc2n[n+](-c3ccccc3)c(-c3c(Cl)cccc3Cl)s2)cc1`, the inhibition is 101%.
The result for `Cc1ccc(CSc2nccc(-c3c(C)nc4ccccn34)n2)cc1` reads 102%; that for `COc1ccc(-c2cc(NC=O)c3ncc(-c4cc(OC)c(OC)c(OC)c4)n3c2)cc1`, 53.5%; that for `O=C(Nc1cccc(-c2cnc3ccccc3n2)c1)c1cccc(NC(=O)c2ccco2)c1`, 96.6%.
The result for `O=C(Nc1cccc(Cl)c1)Nc1csc([N+](=O)[O-])c1` reads 97.5%; that for `C=CCn1cnc2c(c1=O)c1nc3ccccc3nc1n2/N=C/c1cc(OC)c(OC)c(OC)c1`, 102%; that for `CCOC(=O)C1=C(CC)Nc2ccccc2N=C1NC(=O)c1oc2ccccc2c1C`, 91.5%.
For the compound `CCOC(=O)[C@@H]1[C@H]2COc3ccc(Br)cc3[C@H]2N2C(=O)N(c3ccc(C)cc3)C(=O)[C@]12C`, the inhibition was found to be 35.9%.
Consider `COc1ccc(/C=C/C(=O)c2cc(F)ccc2OC(=O)c2ccccc2C)cc1OC`, for which the inhibition was 90.3%.
The result for `COc1ccc(C(=O)N[C@H](C(=O)Nc2nc3ccccc3[nH]2)C(C)C)cc1` reads 102%; that for `CCCN(CC)c1ncnc2[nH]ncc12`, 108%.
For the compound `Nc1nc(/C=C/c2cccnc2)nc(-c2ccccc2O)n1`, the inhibition amounted to 110%.
For the compound `COc1cc(O)c(CC=C(C)C)c(O)c1C(=O)CCc1ccc(O)cc1`, the inhibition came to 104%.
